A selection: hits, their analogues and other compounds. The true share with any hit is near 5.1%.
JMJD2E inh = inhibitors of human JMJD2E histone demethylase; AID 2147; 1.6% of 230,000 active; B2RXH2; JMJD2E catalytic domain, FDH-coupled NADH fluorescence (FDH is formaldehyde dehydrogenase); Potency, µM (doses to about 57.1 µM), usual class: inhibitors; active = well fitted inhibition curve with a large enough effect, not every such curve was filed as active; inconclusive = small, poorly fitted or top-dose-only effect, or another doubt; inactive = no such curve, though single readings can be large or run the other way; also: nearly all actives have a fitted effect of over 50% in size
Tau fluor cs = counter-screen for tau fibril formation inhibitors; tau K18 P301L Alexa594 fluorescence, heparin fibrillization; Potency, µM (series often up to 57.7 µM); 0.93% of 280,000 active; also: nearly all actives have a fitted effect of over 55% in size
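Human tau K18 P301L (15 uM unlabeled, 0.24 uM Alexa 594-labeled) in 100 mM sodium acetate pH 7 with 20 uM heparin, 6 hr at 37 C. ThT 30 uM added, 1 hr ambient; Alexa 594 FP and total fluorescence read at 555/632 nm.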
Tau fibril FP = inhibitors of human tau fibril formation; P10636; K18 P301L tau heparin fibrillization, Alexa594 FP, 6 h; Potency, µM (series often up to 57.7 µM), most hits filed as inhibitors; 0.39% of 280,000 active; AID 1468; also: nearly all actives have a fitted effect of over 55% in size
Target sequence (P10636 561-689 P618L limits assumed): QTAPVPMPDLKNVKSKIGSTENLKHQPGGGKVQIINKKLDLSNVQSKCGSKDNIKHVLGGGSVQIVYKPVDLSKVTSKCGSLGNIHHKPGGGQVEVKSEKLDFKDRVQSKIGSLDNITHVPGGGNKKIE
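Compound effects on tau fibrillization are measured by Alexa 594 fluorescence polarization (ex 555, em 632 nm). K18 P301L tau is used at 15 uM with 0.24 uM labeled tracer, and 20 uM heparin induces aggregation over 6 hr at 37 C.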
NPSR antagonist = blocks cAMP signaling of the human neuropeptide S receptor; Q6W5P4; CHO-NPSR cells, cAMP TR-FRET, antagonist mode; Potency, µM (series often up to 38.3 µM), hits mostly inhibitors; 1% of 220,000 active; also: nearly all actives have a fitted effect of over 50% in size
Target sequence (Q6W5P4 whole entry, looked up): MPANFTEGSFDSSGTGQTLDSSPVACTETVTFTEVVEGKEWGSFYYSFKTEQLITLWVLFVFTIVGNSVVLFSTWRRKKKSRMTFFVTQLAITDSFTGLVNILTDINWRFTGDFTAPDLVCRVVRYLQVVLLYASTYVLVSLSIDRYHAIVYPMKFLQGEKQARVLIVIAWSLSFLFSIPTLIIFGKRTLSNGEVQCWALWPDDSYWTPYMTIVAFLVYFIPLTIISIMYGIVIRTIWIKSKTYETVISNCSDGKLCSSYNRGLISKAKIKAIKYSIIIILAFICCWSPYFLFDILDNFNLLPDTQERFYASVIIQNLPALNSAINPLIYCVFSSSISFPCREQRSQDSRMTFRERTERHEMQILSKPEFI
Tau ThT inhib = inhibitors of human tau fibril formation, thioflavin T binding | recombinant tau K18 P301L, heparin-induced fibrillization, ThT fluorescence | Potency, µM (titrated, usually from 57.4 µM), actives largely listed as inhibitors | 2.1% of 270,000 active | AID 1460; also: nearly all actives have a fitted effect of over 55% in size
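Using a mix of unlabeled (15 uM) and Alexa 594-labeled (0.24 uM) tau K18 P301L, heparin-triggered fibrillization over 6 hr at 37 C was scored by ThT fluorescence.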
PNC inhibitor = blocks assembly of the perinucleolar compartment | AID 2417 | activity change (PNC), negative = inhibition, % at 10 µM | PC3M PTB-GFP, PNC prevalence imaging, 16 h; hits give low values | 3.1% of 140,000 active;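 active = readout at or below -70, meaning at least 70% loss of cells showing the perinucleolar compartment, a nuclear body marking cancer cells; inconclusive = readout between -30 and a set limit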
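PC3M cells stably expressing PTB-GFP, 750–1000 cells/well, treated 16 h at 37 °C with compound (23 nl of library stock), in duplicate. After paraformaldehyde fixation and Hoechst stain, imaged at 20x; PNC prevalence scored by image analysis.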
Each line names hits and unclear results; the compound was inactive in the other large screens; ! = a repeat was not active; [ ] = remark or other dose. Unless noted, calls follow the shape of the dose curve; as a rule, active = well fitted curve in the direction sought with a large enough effect; inconclusive = small, poorly fitted or top-dose-only effect, or another doubt; inactive = no such curve, though single readings can be large; an effect the other way counts as inactive or inconclusive.

COc1ccc(OC)c2sc(NC(=O)CCSc3ccccc3)nc12	JMJD2E inh inconclusive, Tau fluor cs inconclusive, Tau fibril FP inconclusive, NPSR antagonist inconclusive, Tau ThT inhib inconclusive, PNC inhibitor -88
O=C(N/N=C/c1c(F)c(F)c(F)c(F)c1F)c1ccc(Cn2cc(Br)cn2)o1	none
CC1(C)OC2OC(C(=O)N/N=C/c3cc(Br)ccc3O)C3OC(C)(C)OC3C2O1 (stereo unspecified)	JMJD2E inh 28µM, PNC inhibitor inconclusive
CCn1c(SCC(=O)c2ccc(O)c(O)c2)nnc1-c1ccccc1OC	JMJD2E inh 22µM
CCN(c1ccccc1)S(=O)(=O)c1nnc(NC(=O)c2ccco2)s1	Tau ThT inhib inconclusive (no result: JMJD2E inh, NPSR antagonist, PNC inhibitor)
Cc1ccc(OCc2nnc(NC(=O)c3ccco3)s2)c(C)c1	PNC inhibitor -107
Cc1cc(C2=CC(C)(c3cc(C)oc3C)Nc3nc(C(F)(F)F)nn32)c(C)o1 (stereo unspecified)	JMJD2E inh inconclusive, Tau fibril FP inconclusive, Tau ThT inhib 28.2µM
CC(C)(C)c1ccc(OC2C(O)COC2/C=C/C#Cc2ccccc2)cc1 (stereo unspecified)	none (no result: JMJD2E inh, NPSR antagonist, PNC inhibitor)
O=C(/C=C/c1ccccc1)n1cnnc1SC/C=C/c1ccccc1	Tau fibril FP inconclusive, Tau ThT inhib 28µM
COc1ccc2ccccc2c1/C=N/NC(=S)Nc1cc(S(=O)(=O)N2CCOCC2)ccc1N1CCOCC1	JMJD2E inh inconclusive
CC1(C)CCC2=C(O1)c1ccccc1C(=O)C2=O	JMJD2E inh 3.55µM!, Tau fibril FP inconclusive, NPSR antagonist inconclusive, Tau ThT inhib 12.6µM (no result: PNC inhibitor)
CC(C)(C)Cc1nnc(NS(=O)(=O)Cc2ccccc2)s1	none
COc1ccc(-c2csc(NC(=O)COc3ccc(N(C)S(=O)(=O)c4ccc(C)cc4)cc3)n2)cc1	Tau fibril FP inconclusive
NNC(=O)c1ccc(N2CCc3ccccc32)c([N+](=O)[O-])c1	Tau fluor cs inconclusive, Tau ThT inhib 14.1µM (no result: PNC inhibitor)
CNc1nnc(-c2ccc(N(C)C)cc2)s1	JMJD2E inh inconclusive, Tau ThT inhib inconclusive, PNC inhibitor -95
Brc1ccc2ncnc(Nc3ccc(N4CCOCC4)cc3)c2c1	Tau fluor cs inconclusive, Tau ThT inhib 8.9µM
Cc1c(C(=O)N2CCCCC2)oc2ccc(S(=O)(=O)N3CC(C)CC(C)C3)cc12 (stereo unspecified)	Tau fluor cs inconclusive, Tau fibril FP 20µM, NPSR antagonist inconclusive, Tau ThT inhib inconclusive
Cc1cc(C(=O)N/N=C/c2cc(Cl)cc([N+](=O)[O-])c2O)n[nH]1	JMJD2E inh 18µM, Tau fluor cs inconclusive, Tau ThT inhib 13µM (no result: PNC inhibitor)
COc1ccc(/C=C/C(=O)Nc2ccc(N3CCOCC3)cc2)cc1	JMJD2E inh inconclusive, Tau fluor cs inconclusive, Tau ThT inhib 4µM
Cn1cccc1/C=C1\SC(=Nc2cccc(O)c2)NC1=O	Tau fluor cs inconclusive, Tau ThT inhib 7.1µM (no result: PNC inhibitor)
CCc1ccc2c(c1)/C(=C/C(=O)c1cccs1)C(=O)N2	NPSR antagonist 10µM, Tau ThT inhib inconclusive
O=C(Nc1ccc(F)cc1F)c1ccccc1-c1ccccc1	Tau fibril FP inconclusive
COc1cc(NC(=O)c2ccccc2)c(OC)cc1NC(=O)CN1CCOCC1	Tau ThT inhib inconclusive
Cc1ccc(S(=O)(=O)/N=C2/C=C(C3C(=O)CC(C)(C)CC3=O)C(=O)c3ccccc32)cc1	JMJD2E inh inconclusive, Tau fluor cs 8.9µM[quencher], Tau fibril FP 22µM, NPSR antagonist inconclusive, Tau ThT inhib 8.9µM
COc1ccccc1N1CCN(CC(O)COc2c(OC)cccc2OC)CC1 (stereo unspecified)	Tau fluor cs inconclusive, Tau fibril FP inconclusive, Tau ThT inhib 20µM
Cc1cc(O)c(-c2cc(O)c(C)cc2O)cc1O	JMJD2E inh inconclusive, Tau fluor cs inconclusive, Tau fibril FP 14µM, NPSR antagonist inconclusive, Tau ThT inhib 7.9µM (no result: PNC inhibitor)
Cc1[nH]c2ccccc2c1/C=N/Nc1ccc(F)cc1F	JMJD2E inh inconclusive, Tau fluor cs inconclusive, Tau ThT inhib 13µM
O=C1C=C[C@@H](O)[C@H]2[C@@H]3C(=O)N(Cc4ccccc4)C(=O)[C@@H]3CC[C@H]12	none (no result: JMJD2E inh, NPSR antagonist, PNC inhibitor)
Cc1ccc2onc(CNC(=O)N(C)Cc3ccccc3)c2c1	none (no result: JMJD2E inh, NPSR antagonist, PNC inhibitor)

High-throughput results from PubChem BioAssay.
